Test results reported in PubChem BioAssay (Tox21).
Results filed as inconclusive are left out. Where a call stands in place of a potency, no number is given. The source made the active and inactive calls. Unless noted, calls follow the shape of the dose curve; as a rule, active = well fitted curve in the direction sought with a large enough effect in the repeat runs; inconclusive = weak or mixed curves; inactive = no such curve, though single readings can be large; an effect the other way counts as inactive or inconclusive.

Key:
[1] = A CellTox Green Cytotoxicity Assay to monitor cytotoxicity in HEK293 cells - 32 hour (AID 1224881); also: nearly all actives have a fitted effect of over 40% in size; also: potency is read from the fitted curve at half-maximal effect
Procedure, shortened: (§1)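 Cells (HEK293, 600/well) and dye reagent are dispensed together. After 5 h at 37 C, 23 nL compound is pinned in. Plates stay at 37 C for 40 h with fluorescence read at 0h, 8h, 16h, 24h, 32h and 40h.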

[2] = A CellTox Green Cytotoxicity Assay to monitor cytotoxicity in HepG2 cells - 0 hour (AID 1224882); also: nearly all actives have a fitted effect of over 35% in size
Procedure, shortened: (§2)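 Cells and non-lytic dye reagent are dispensed together (600 HepG2 cells/well) and incubated 5 h before DMSO compound transfer. Kinetic fluorescence is then recorded in the same wells during 40 h at 37 C.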

[3] = A CellTox Green Cytotoxicity Assay to monitor cytotoxicity in HEK293 cells - 8 hour (AID 1224884); also: nearly all actives have a fitted effect of over 35% in size; also: potency is read from the fitted curve at half-maximal effect
Procedure, shortened: as §1

[4] = qHTS RealTime-Glo MT Cell Viability Assay in HepG2 cells - 16 hour (AID 1224885); also: nearly all actives have a fitted effect of over 50% in size; also: potency is read from the fitted curve at half-maximal effect
Procedure, shortened: (§3)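 Real-time, nonlytic viability: 600 HepG2 cells/well mixed with NanoLuc enzyme plus prosubstrate; 5 h settle, compound (DMSO) added by pintool; luminescence monitored over 40 h at 37 C.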

[5] = qHTS RealTime-Glo MT Cell Viability Assay in HEK293 cells - 24 hour (AID 1224886); also: nearly all actives have a fitted effect of over 50% in size; also: potency is read from the fitted curve at half-maximal effect
Procedure, shortened: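 Cells + reagent dispensed (600 cells/well, HEK293) → 5 h at 37 C/5% CO2 → 23 nL compound in DMSO pinned → 40 h at 37 C → luminescence read at 0, 8, 16, 24, 32, 40 h.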

[6] = qHTS RealTime-Glo MT Cell Viability Assay in HEK293 cells - 8 hour (AID 1224887); also: nearly all actives have a fitted effect of over 50% in size; also: potency is read from the fitted curve at half-maximal effect
Procedure, shortened: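 Real-time viability in HEK293: signal arises when living cells convert a prosubstrate for NanoLuc in the medium, so luminescence tracks viable cell number. Compound (23 nL, DMSO) added 5 h post-seeding; kinetic reads at 0–40 h, 37 C.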

[7] = A CellTox Green Cytotoxicity Assay to monitor cytotoxicity in HEK293 cells - 16 hour (AID 1224888); also: nearly all actives have a fitted effect of over 35% in size; also: potency is read from the fitted curve at half-maximal effect
Procedure, shortened: as §1

[8] = qHTS RealTime-Glo MT Cell Viability Assay in HepG2 cells - 0 hour (AID 1224889); also: nearly all actives have a fitted effect of over 50% in size
Procedure, shortened: as §3

[9] = A CellTox Green Cytotoxicity Assay to monitor cytotoxicity in HepG2 cells - 8 hour (AID 1224890); also: nearly all actives have a fitted effect of over 45% in size; also: potency is read from the fitted curve at half-maximal effect
Procedure, shortened: as §2

[10] = qHTS assay to identify small molecule antagonists of the estrogen receptor alpha (ER-alpha) signaling pathway using the BG1 cell line in the presence of 0.1 nM 17-beta-estradiol - cell viability counter screen (AID 1259241); also: nearly all actives have a fitted effect of over 40% in size; also: potency is read from the fitted curve at half-maximal effect
Procedure, shortened: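 Following 5 days in phenol red-free medium with charcoal-stripped serum, VM7Luc4E2 cells received test compounds alongside 0.1 nM 17beta-estradiol (final) at 37C for 22 hr. Live cells were then quantified via protease-substrate fluorescence.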

[11] = qHTS assay to identify small molecule antagonists of the androgen receptor (AR) signaling pathway using the MDA cell line in the presence of 0.5 nM R1881 - cell viability counter screen (AID 1259242); also: nearly all actives have a fitted effect of over 45% in size; also: potency is read from the fitted curve at half-maximal effect
Procedure, shortened: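 Steps: plate MDA-kb2 cells, rest 5 hr at 37C without CO2; pin in compounds in DMSO; add R1881 to 0.5 nM final; incubate 16 hr; add CellTiter-Fluor, 30 min; read fluorescence.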

[12] = target: Estrogen receptor (Homo sapiens) (UniProt P03372); assay: qHTS assay to identify small molecule antagonists of the estrogen receptor alpha (ER-alpha) signaling pathway using the BG1 cell line in the presence of 0.1 nM 17-beta-estradiol (AID 1259244); also: nearly all actives have a fitted effect of over 50% in size; also: potency is read from the fitted curve at half-maximal effect
Procedure, shortened: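 Antagonist mode: compounds in DMSO are pinned onto VM7Luc4E2 reporter cells, 0.1 nM final 17beta-estradiol is added, and after 22 h at 37C luciferase luminescence is measured with ONE-Glo.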

[13] = qHTS assay to identify small molecule HDAC inhibitors (AID 1259364);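 also: wild-type HCT-116 cells with endogenous class I/II HDAC activity; top concentration of the series differs between compounds; nearly all actives have a fitted effect of over 45% in size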
Procedure, shortened: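 Cells (HCT-116, wild type) are seeded at 1,500 per well, incubated overnight, treated with compound in DMSO for 2 hr, then developed with HDAC-Glo I/II reagent for 30 min at room temperature.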

[14] = qHTS assay to identify small molecule HDAC inhibitors - cell viability counter screen (AID 1259365); also: nearly all actives have a fitted effect of over 50% in size; also: potency is read from the fitted curve at half-maximal effect
Procedure, shortened: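 HCT-116 wild-type, overnight attachment; 2hr drug exposure, 37C; CellTiter-Glo luminescent ATP readout after 30min RT.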

[15] = qHTS assay to identify small molecule agonists of the sonic hedgehog signaling (Shh) pathway - cell viability counter screen (AID 1259366); also: nearly all actives have a fitted effect of over 50% in size; also: potency is read from the fitted curve at half-maximal effect
Procedure, shortened: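 Compounds in DMSO were pin-transferred onto 3T3 Gli1-Luc cells that had settled 4hr; plates then stood 24hr at 37C and 5% CO2. One hour before the end, CellTiter-Fluor was added and fluorescence recorded.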

[16] = qHTS assay to identify small molecule antagonists of the sonic hedgehog signaling (Shh) pathway - cell viability counter screen (AID 1259367); also: nearly all actives have a fitted effect of over 55% in size; also: potency is read from the fitted curve at half-maximal effect
Procedure, shortened: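 CellTiter-Fluor signal in conditioned medium-stimulated 3T3 Gli1-Luc cells, 23 hr compound exposure, 37C.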

[17] = qHTS assay to identify small molecule agonists of the sonic hedgehog signaling (Shh) pathway (AID 1259368; calls by dose curve;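 also: NIH/3T3-derived 3T3Gli1-Luc cells carrying a stable Gli1-driven firefly luciferase reporter; series mostly up to about 92 µM; nearly all actives have a fitted effect of over 15% in size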)
Procedure, shortened: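 Cells of a mouse NIH/3T3 clone stably expressing luciferase under the Gli1 transcriptional response element are exposed to test chemicals for 24 hr at 37 C. Pathway activation is detected as a rise in luminescence.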

[18] = qHTS assay to identify small molecule phospholipidosis (PLD) inducers (AID 1259344; active = well fitted curve in the direction sought with a large enough effect; an effect the other way counts as inactive or inconclusive)
Procedure, shortened: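 Accumulated phospholipid, stained red by LipidTOX during 24 h compound treatment of HepG2 cells at 37 C, is quantified from images as pit number and intensity, normalised per cell using Hoechst-stained nuclei.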

[19] = A CellTox Green Cytotoxicity Assay to monitor cytotoxicity in HepG2 cells - 32 hour (AID 1224883); also: nearly all actives have a fitted effect of over 50% in size; also: potency is read from the fitted curve at half-maximal effect
Procedure, shortened: as §2

Chain of Estrogen receptor (Homo sapiens) (P03372 whole entry, looked up): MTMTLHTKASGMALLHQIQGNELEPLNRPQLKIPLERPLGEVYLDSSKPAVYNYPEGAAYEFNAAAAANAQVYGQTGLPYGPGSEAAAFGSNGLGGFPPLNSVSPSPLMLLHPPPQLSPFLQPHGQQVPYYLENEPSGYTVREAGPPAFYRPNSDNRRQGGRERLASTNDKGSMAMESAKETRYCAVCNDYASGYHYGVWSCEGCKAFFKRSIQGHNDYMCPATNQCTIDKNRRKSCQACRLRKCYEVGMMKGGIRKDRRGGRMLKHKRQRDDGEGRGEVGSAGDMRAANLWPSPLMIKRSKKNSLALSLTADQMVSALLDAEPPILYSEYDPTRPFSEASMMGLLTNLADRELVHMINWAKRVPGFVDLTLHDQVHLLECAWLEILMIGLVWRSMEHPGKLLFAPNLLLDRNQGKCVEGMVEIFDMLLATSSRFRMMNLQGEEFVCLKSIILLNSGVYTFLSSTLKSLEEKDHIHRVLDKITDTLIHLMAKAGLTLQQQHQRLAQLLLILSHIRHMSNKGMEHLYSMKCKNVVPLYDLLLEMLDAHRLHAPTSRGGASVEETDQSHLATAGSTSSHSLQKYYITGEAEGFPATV

Row | Structure (SMILES) | Potency [1] | Potency [2] | Potency [3] | Potency [4] | Potency [5] | Potency [6] | Potency [7] | Potency [8] | Potency [9] | Potency [10] | Potency [11] | Potency [12] | Potency [13] | Potency [14] | Potency [15] | Potency [16] | Potency [17] | outcome [18] | Potency [19]
1 | C=C(C)C(=O)[O][Sn]([CH2]CCC)([CH2]CCC)[CH2]CCC | 490 nM (active) | inactive | 11000 nM (active) | 436 nM (active) | 309 nM (active) | 776 nM (active) | 8710 nM (active) | inactive | 871 nM (active) | 770 nM (active) | 545 nM (active) | 486 nM (active) | inactive | 12200 nM (active) | 172 nM (active) | 486 nM (active) | inactive | – | –
2 | CC[C@]1(O)CC[C@H]2[C@@H]3CCC4=CCCC[C@@H]4[C@H]3CC[C@@]21C | inactive | inactive | inactive | inactive | – | inactive | inactive | inactive | inactive | inactive | inactive | – | inactive | inactive | inactive | inactive | inactive | inactive | –
3 | C#CCC1=C(C)C(OC(=O)C2C(C=C(C)C)C2(C)C)CC1=O (configuration not stated) | inactive | inactive | – | inactive | – | – | inactive | inactive | inactive | inactive | inactive | – | inactive | inactive | inactive | – | inactive | – | inactive
4 | O=S(=O)(NS(=O)(=O)C(F)(F)F)C(F)(F)F | inactive | inactive | inactive | inactive | 1230 nM (active) | inactive | inactive | inactive | inactive | inactive | – | – | – | inactive | inactive | inactive | inactive | – | –
5 | ClCBr | inactive | inactive | inactive | inactive | inactive | inactive | inactive | inactive | inactive | inactive | inactive | inactive | inactive | inactive | inactive | inactive | inactive | – | –
6 | Oc1cc(Cl)c(Cl)c(Cl)c1Cl | inactive | inactive | inactive | inactive | 47800 nM (active) | – | inactive | inactive | inactive | inactive | – | – | inactive | inactive | inactive | – | inactive | – | –
7 | CCOP(=S)(OCC)Oc1cc(C)nc(N(CC)CC)n1 | inactive | inactive | – | inactive | – | inactive | inactive | inactive | inactive | inactive | inactive | – | inactive | inactive | inactive | inactive | inactive | – | inactive
8 | Clc1ccc(C(Cl)(Cl)Cl)cc1Cl | 33900 nM (active) | inactive | – | – | 33900 nM (active) | 30200 nM (active) | 38100 nM (active) | inactive | – | inactive | inactive | – | – | inactive | inactive | inactive | inactive | – | 47900 nM (active)
9 | CCOP(=S)(NC(C)C)Oc1ccccc1C(=O)OC(C)C (configuration not stated) | inactive | inactive | – | – | – | – | inactive | inactive | inactive | inactive | – | – | inactive | inactive | inactive | – | inactive | – | inactive
10 | C[C@]12Cc3cn[nH]c3C[C@@H]1CC[C@@H]1[C@@H]2CC[C@@]2(C)[C@H]1CC[C@]2(C)O | inactive | inactive | inactive | inactive | – | inactive | inactive | inactive | inactive | inactive | inactive | – | inactive | inactive | inactive | – | inactive | – | –
11 | COC(=O)C(C)N(C(=O)c1ccco1)c1c(C)cccc1C (configuration not stated) | inactive | inactive | inactive | inactive | inactive | inactive | inactive | inactive | – | inactive | inactive | inactive | inactive | inactive | inactive | inactive | inactive | – | –
12 | Cc1ccn2nc(S(=O)(=O)Nc3c(F)cccc3F)nc2n1 | inactive | inactive | inactive | inactive | inactive | inactive | inactive | inactive | inactive | inactive | inactive | – | inactive | inactive | inactive | inactive | inactive | – | –
13 | CNN | inactive | inactive | inactive | inactive | inactive | inactive | inactive | inactive | inactive | inactive | inactive | – | inactive | inactive | inactive | inactive | inactive | – | –
14 | ClC1(Cl)C2(Cl)C3(Cl)C4(Cl)C(Cl)(Cl)C5(Cl)C3(Cl)C1(Cl)C5(Cl)C24Cl (configuration not stated) | inactive | inactive | inactive | inactive | inactive | inactive | inactive | inactive | inactive | inactive | inactive | inactive | inactive | inactive | inactive | inactive | inactive | – | –
15 | Clc1cc(Cl)c(-c2cc(Cl)c(Cl)cc2Cl)cc1Cl | inactive | inactive | inactive | inactive | inactive | inactive | inactive | inactive | inactive | inactive | inactive | – | inactive | inactive | inactive | inactive | inactive | – | –
16 | CCN(CC)CCc1c[nH]c2ccccc12 | inactive | inactive | inactive | inactive | inactive | inactive | inactive | inactive | inactive | inactive | inactive | inactive | inactive | inactive | inactive | inactive | inactive | inactive | –
